Screening results: PubChem, National Center for Advancing Translational Sciences (NCATS)
An excerpt weighted towards active compounds, which were near 3.7% of everything screened.
PLK1 PBD inh: inhibitors of human PLK1 polo-box domain binding. Plk1 PBD binding of FITC phosphopeptide, fluorescence polarization. P53350. 360,000 compounds, 2.8% hits. Potency, µM, most hits filed as inhibitors; note: series mostly up to about 57 µM; nearly all actives have a fitted effect of over 65% in size
WRN inhibitor: blocks human WRN helicase. Q14191. WRN helicase unwinding, fluorescent forked duplex, kinetic. Potency, µM (series often up to 114 µM), hits mostly inhibitors. 360,000 compounds, 0.46% hits. AID 651768; note: nearly all actives have a fitted effect of over 55% in size
Target sequence (Q14191 whole entry, looked up): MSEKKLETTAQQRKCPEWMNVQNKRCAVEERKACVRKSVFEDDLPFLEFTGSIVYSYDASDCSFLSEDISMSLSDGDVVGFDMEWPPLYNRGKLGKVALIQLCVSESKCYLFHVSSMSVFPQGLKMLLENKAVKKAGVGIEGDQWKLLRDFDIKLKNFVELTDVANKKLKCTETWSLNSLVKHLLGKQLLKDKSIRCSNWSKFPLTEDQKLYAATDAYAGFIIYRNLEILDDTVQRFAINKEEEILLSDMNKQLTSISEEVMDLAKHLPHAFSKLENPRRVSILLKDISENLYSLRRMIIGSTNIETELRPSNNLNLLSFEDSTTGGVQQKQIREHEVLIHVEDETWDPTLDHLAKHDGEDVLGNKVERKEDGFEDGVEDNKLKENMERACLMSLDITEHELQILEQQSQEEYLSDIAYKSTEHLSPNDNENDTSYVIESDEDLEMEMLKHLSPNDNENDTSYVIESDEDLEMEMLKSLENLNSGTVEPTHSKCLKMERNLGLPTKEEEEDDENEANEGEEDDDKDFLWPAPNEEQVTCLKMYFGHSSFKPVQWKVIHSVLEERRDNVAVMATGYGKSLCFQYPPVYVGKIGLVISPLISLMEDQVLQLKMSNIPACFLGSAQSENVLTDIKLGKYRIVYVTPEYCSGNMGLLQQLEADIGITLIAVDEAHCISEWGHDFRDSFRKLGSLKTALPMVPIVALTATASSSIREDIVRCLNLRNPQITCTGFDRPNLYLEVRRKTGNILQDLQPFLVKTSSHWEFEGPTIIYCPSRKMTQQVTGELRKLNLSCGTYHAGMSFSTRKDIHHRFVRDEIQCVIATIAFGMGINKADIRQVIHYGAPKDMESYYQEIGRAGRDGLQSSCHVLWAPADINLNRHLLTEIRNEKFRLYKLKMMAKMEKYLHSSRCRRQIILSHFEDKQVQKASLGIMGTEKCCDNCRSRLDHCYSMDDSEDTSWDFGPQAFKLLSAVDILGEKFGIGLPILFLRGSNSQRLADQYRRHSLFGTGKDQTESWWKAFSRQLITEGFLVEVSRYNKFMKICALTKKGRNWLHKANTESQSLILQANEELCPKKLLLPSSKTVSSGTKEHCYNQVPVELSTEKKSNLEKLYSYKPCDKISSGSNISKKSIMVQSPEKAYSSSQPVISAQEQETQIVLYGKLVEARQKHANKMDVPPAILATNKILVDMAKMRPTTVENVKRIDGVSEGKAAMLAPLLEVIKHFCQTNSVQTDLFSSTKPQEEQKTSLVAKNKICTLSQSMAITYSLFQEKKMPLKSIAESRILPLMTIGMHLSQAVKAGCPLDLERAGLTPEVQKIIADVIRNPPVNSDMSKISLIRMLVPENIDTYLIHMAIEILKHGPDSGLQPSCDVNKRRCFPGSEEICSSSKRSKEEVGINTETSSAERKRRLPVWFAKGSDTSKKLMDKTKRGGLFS
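WRN at 20 nM final was preincubated with compound for 15 min at room temperature; reaction started with 100 nM forked duplex oligonucleotide carrying fluorophore and quencher plus 2 mM ATP (final). Unwinding followed kinetically by red fluorescence (ex 525/em 598 nm).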
PI5P4Ka inh: blocks human PI5P4K alpha kinase activity. PI5P4Kalpha enzyme, ADP-Glo luminescence, 60 min; hits give low values. max response, %. 330,000 compounds, 1.2% hits; active = max response of -50% or lower; inconclusive = between -30% and -50%; inactive = -30% or higher; note: value at the top dose of about 77 µM
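Human PI5P4Kalpha with substrate in 0.038 M HEPES pH 7.4, 0.28 mM EGTA, 0.1% CHAPS, 5% DMSO; reaction started with 5 microM ATP (final), 60 min at room temperature. ADP formed read by ADP-Glo luminescence.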
VDR inh: blocks the human vitamin D receptor; Potency, µM, usual class: inhibitors; P11473; VDR-SRC2-3 peptide fluorescence polarization, 2 h; 400,000 compounds, 0.93% hits
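Compounds are added to VDR with labelled SRC2-3 coactivator peptide and held 2 h at room temperature. Inhibition of the VDR–peptide interaction is then read as a change in fluorescence polarization.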
TCR activator: T cell receptor activation | 330,000 tested, under 10 active | Potency, µM (top dose mostly 9.22 µM), usual class: activators | primary human leukocytes, anti-CD3, IL-2 HTRF, 48 h | AID 504894
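48 hr co-incubation of compounds, a-CD3 beads and primary human leukocytes; IL-2 quantified homogeneously by HTRF with anti-IL-2 K and d2 conjugates.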
FEN1 inh: human FEN1 inhibition; P39748; Recombinant FEN1 flap cleavage, fluorescence, 15 min; Potency, µM (series often up to 114 µM), actives largely listed as inhibitors; 390,000 compounds, 0.35% hits; AID 588795; note: nearly all actives have a fitted effect of over 65% in size
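Reaction started by adding substrate (50 nM final) to 10 nM enzyme after 15 min room-temperature compound preincubation. Reads at 0 and 15 min, with data normalized and fitted to a four-parameter Hill equation.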
Of the large screens only hits and unclear results are named; the others gave an inactive call. Unless noted, calls come from the whole dose curve; as a rule, active = well fitted curve in the direction sought with a large enough effect; inconclusive = small, poorly fitted or top-dose-only effect, or another doubt; inactive = no such curve, though single readings can be large; an effect the other way counts as inactive or inconclusive.

CC(=O)c1cccc(NC(=O)Nc2sc3nc4n(c(=O)c3c2C)CCC(C)CC4)c1 (configuration not stated)	none (no result: PLK1 PBD inh, WRN inhibitor, PI5P4Ka inh, TCR activator)
CCN1C(=NCc2cccc(C(F)(F)F)c2)N[C@@H](c2cccc(C(F)(F)F)c2)C(C(=O)OC)=C1C	none (no result: PLK1 PBD inh, WRN inhibitor, PI5P4Ka inh, VDR inh, TCR activator)
CCc1ccc(CNC(=O)C2CCCN(c3nnc(C)c4c(C)n(-c5ccc(OC)cc5)nc34)C2)cc1 (configuration not stated)	none (no result: PLK1 PBD inh, WRN inhibitor, PI5P4Ka inh, TCR activator)
CC1(c2ccccc2)NC(=O)N(CC(=O)Nc2nc(-c3ccccn3)cs2)C1=O (configuration not stated)	PLK1 PBD inh inconclusive
O=C1/C(=C\c2cccs2)CCC/C1=C/c1cccs1	VDR inh 40µM (no result: PLK1 PBD inh, WRN inhibitor, PI5P4Ka inh, TCR activator, FEN1 inh)
CC(C)(C)c1cnnn1-c1ccc(C(=O)CCl)cc1	PLK1 PBD inh 6.7µM, VDR inh 79µM (no result: PI5P4Ka inh)
O=C1COc2ccc(S(=O)(=O)CCC(=O)N3CCN(c4cccc(C(F)(F)F)c4)CC3)cc2N1	none
CCc1ccc(CNc2ccc3c(c2)ncn3C(C)(C)C)cc1	none
Clc1cccc[n+]1CCCCCC[n+]1ccccc1Cl	none (no result: PLK1 PBD inh, WRN inhibitor, PI5P4Ka inh, VDR inh, TCR activator)
CCOc1cc(N2C(=O)CC3CS(=O)(=O)CC32)c(OCC)cc1NC(=O)c1ccccc1 (configuration not stated)	PLK1 PBD inh 3µM, PI5P4Ka inh inconclusive, VDR inh inconclusive
CN(CC(=O)Nc1ccc2c(c1)CCC2)CC(=O)Nc1ccccc1Br	PLK1 PBD inh 6.7µM, VDR inh inconclusive, FEN1 inh inconclusive
Cc1cccc(NC(=O)C(NS(=O)(=O)c2ccc3c(c2)oc(=O)n3C)C(C)C)c1 (configuration not stated)	none (no result: PLK1 PBD inh, WRN inhibitor, PI5P4Ka inh, TCR activator)
CCOC(=O)C1(Cc2cccc(Cl)c2)CCCN(C(=O)c2ccoc2C)C1 (configuration not stated)	none
O=C(CN1C(=O)C2CCCCC2C1=O)Nc1nc(-c2ccccn2)cs1 (configuration not stated)	PLK1 PBD inh 24µM
Cc1ccc(C)c(N(CC(=O)N/N=C/c2ccc(-c3ccc([N+](=O)[O-])cc3)o2)S(=O)(=O)c2ccccc2)c1	none (no result: PI5P4Ka inh)
NC(=O)c1nsc(C(=O)N(CC(=O)NC2CCCCC2)Cc2ccc3c(c2)OCO3)c1N	none (no result: PLK1 PBD inh, WRN inhibitor, PI5P4Ka inh, TCR activator)
CC1Cc2cc(/C(O)=C3/C(=O)C(=O)N(CC4CCCO4)C3c3ccco3)ccc2O1 (configuration not stated)	PLK1 PBD inh 30µM
CC(C)(C)[C@@H](O)C(Cc1ccc(Cl)cc1)n1cncn1 (some centres not stated)	none (no result: PLK1 PBD inh, WRN inhibitor, PI5P4Ka inh, TCR activator, FEN1 inh)
O=S(=O)(CCN1CCCCC1)Oc1ccc(Cl)cc1Cl	PLK1 PBD inh 12µM
CNc1nc(N/N=C/c2cc3c(cc2[N+](=O)[O-])OCO3)nc(Nc2ccccc2)n1	PI5P4Ka inh -68
O=C(CCC1CCCC1)N1CCN(C(=O)c2ccco2)CC1	PLK1 PBD inh 24µM
CC(C(=O)Nc1ccccc1C(=O)N1CCOCC1)N(c1ccc(Cl)cc1)S(C)(=O)=O (configuration not stated)	PLK1 PBD inh 3µM, WRN inhibitor inconclusive, PI5P4Ka inh inconclusive, VDR inh 22µM
O=C(O)CCc1nc(-c2ccccc2)c(-c2ccccc2)o1	none (no result: PLK1 PBD inh, WRN inhibitor, PI5P4Ka inh, TCR activator, FEN1 inh)
COc1ccc(OCCn2nnc3sc4c(c3c2=O)CCC(C(C)(C)C)C4)cc1 (configuration not stated)	none (no result: PLK1 PBD inh, WRN inhibitor, PI5P4Ka inh, TCR activator)
Cc1ccc(C2C(C#N)=C(N)SC(N)=C2C#N)c(C)c1	PI5P4Ka inh -63
CCCOc1ccc(CCC(=O)N/N=C/c2ccncc2)cc1	PLK1 PBD inh 24µM, VDR inh inconclusive
O=C(CSc1ccccc1C(=O)O)NC12CC3CC(CC(C3)C1)C2	PLK1 PBD inh 30µM
